Assay results reported in PubChem BioAssay (NCATS).
Records with an inconclusive call do not appear. Active and inactive are the calls of the source. Unless noted, calls come from the whole dose curve; as a rule, active = well fitted curve in the direction sought with a large enough effect; inconclusive = small, poorly fitted or top-dose-only effect, or another doubt; inactive = no such curve, though single readings can be large; an effect the other way counts as inactive or inconclusive.

Experiments:
[1] = Cell Viability - BJ (AID 421; calls by dose curve;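 note: potency is the fitted concentration of half-maximal effect; cells exposed to compound for 40 hours at 37 °C before readout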); conditions: BJ fibroblast viability, qHTS
Outline: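 Cytotoxicity in human BJ foreskin fibroblasts is scored as loss of cellular ATP after a 40-hour exposure, measured by luciferase luminescence. Controls are DMSO and 100 uM tamoxifen.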

[2] = Cell Viability - Jurkat (AID 426;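 active = dose-dependent loss of cell ATP signal giving a full or clear fitted curve, ranked by lower potency value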; note: potency is the fitted concentration of half-maximal effect); conditions: qHTS
Outline: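 Jurkat (Clone E6-1) cells, 5000/well in complete medium, exposed to compounds for 40 hr at 37C; intracellular ATP measured by CellTiter-Glo luminescence after 20 min at room temperature. AC50 from Hill fits.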

[3] = Cell Viability - HepG2 (AID 433; calls by dose curve;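 note: potency is the fitted concentration of half-maximal effect; potency for ATP loss meaning cytotoxicity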); conditions: qHTS
Outline: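 HepG2 hepatocellular carcinoma cells (1500/well) were treated with compounds for 40 h at 37 °C in complete medium; intracellular ATP was read by CellTiter-Glo luminescence. Data were normalized to DMSO and 100 uM tamoxifen, and AC50 came from Hill fits.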

[4] = Cell Viability - SK-N-SH (AID 435; calls by dose curve;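 note: potency is the fitted concentration of half-maximal effect; compound exposure lasted 40 h at 37 °C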); conditions: SK-N-SH neuroblastoma cell viability qHTS
Outline: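 SK-N-SH human neuroblastoma cells (1500/well) were exposed to compounds in complete medium for 40 h at 37 °C, and intracellular ATP was then measured by CellTiter-Glo luminescence. AC50 was taken from Hill fits, normalized to DMSO and 100 uM tamoxifen.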

[5] = target: Mitogen-activated protein kinase 10 (Mus musculus) (UniProt Q61831); experiment: JNK3 AlphaScreen Assay (AID 530; active = well fitted curve in either direction with a large enough effect, not every such curve was filed as active;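 note: kinase came from lysate of stimulated human HepG2 cells; signal reports phosphorylation of biotinylated GST-cJun 1-79 at Ser73 with 10 µM ATP; % is set by controls: 0 for no effect and ±100 for the full control effect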)
Outline: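 Inhibitors reduce antibody binding to phosphorylated biotin-cJun, lowering AlphaScreen luminescence. Lysates from HepG2 cells pre-activated by IL-1beta plus TNF-alpha supplied JNK3; compounds were titrated.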

[6] = Cell Viability - N2a (AID 540); conditions: N2a mouse neuroblastoma cell viability; activity change, negative = cytotoxicity: at 92.2 µM (top of the series);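 note: plate controls were DMSO alone for no effect and tamoxifen control for full effect; nearly all actives have a fitted effect of over 45% in size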
Outline: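 Mouse neuroblastoma N2a cells, 1500/well, exposed to compounds 40 h at 37 °C in complete medium. Viability measured as cellular ATP by CellTiter-Glo luminescence; AC50 from Hill fits of concentration-response.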

[7] = Cell Viability - HUV-EC-C (AID 542); note: % is set by controls: 0 for no effect and ±100 for the full control effect; nearly all actives have a fitted effect of over 35% in size
Outline: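 HUV-EC-C human vascular endothelial cells, 1000/well, exposed to compound for 40 hr at 37 °C in complete medium. Intracellular ATP was read by CellTiter-Glo luminescence. AC50 came from Hill-equation fits of concentration-response data.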

[8] = Cell Viability - H-4-II-E (AID 543); note: % is set by controls: 0 for no effect and ±100 for the full control effect; nearly all actives have a fitted effect of over 35% in size
Outline: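 Rat hepatoma H-4-II-E cells, 1500 per well, treated 40 h at 37 °C in complete medium. Cellular ATP read by CellTiter-Glo luminescence; AC50 from Hill fits of concentration-response.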

[9] = Cell Viability - SH-SY5Y (AID 544); note: nearly all actives have a fitted effect of over 55% in size
Outline: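 SH-SY5Y human neuroblastoma cells (1500/well) incubated 5 h, then compound-treated 40 h at 37 °C in complete medium. Viability read as intracellular ATP by CellTiter-Glo luminescence after 20 min; AC50 from Hill-equation fits of qHTS concentration-response.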

[10] = Cell Viability - Renal Proximal Tubule (AID 545); conditions: renal proximal tubule cells viability, primary cells of rat origin; at 91.7 µM (top of the series); note: nearly all actives have a fitted effect of over 40% in size
Outline: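 Primary rat renal proximal tubule cells (1000/well) were treated with compounds for 40 hr at 37 °C in complete medium. Intracellular ATP was measured by CellTiter-Glo luminescence, and AC50 values came from Hill-equation fits of concentration-response data.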

[11] = Cell Viability - Mesenchymal (AID 546); conditions: mesenchymal cells viability, qHTS; activity change, negative = cytotoxicity: at 91.7 µM (top of the series);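 note: cells exposed to compound for 40 hours before reading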
Outline: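 Normal human renal glomerulus-derived kidney mesenchymal cells, 1000 per well in complete medium, were treated with compounds for 40 hr at 37 °C. Viability was read as intracellular ATP by CellTiter-Glo luminescence; AC50 values came from Hill-equation fits of qHTS concentration-response data.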

[12] = Cellular Toxicity (caspase-3) HepG2 (AID 654);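 note: cells exposed to compound for 16 hours before reading; 0% = DMSO alone and 100% = caspase signal from 100 µM tamoxifen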
Outline: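 HepG2 cells (1500/well) were treated 16 h at 37 °C in complete medium, then caspase 3/7 activity was read by Caspase-Glo luminescence. Data were normalized to DMSO and 100 uM tamoxifen; AC50 came from Hill-equation fits of qHTS concentration-response.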

[13] = Cellular Toxicity (caspase-3) Jurkat (AID 655); conditions: Jurkat caspase-3 activation, luminescence, DMSO = 0%, tamoxifen = 100%; at 92.2 µM (top of the series);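 note: cells exposed to compound for 16 h at 37 °C before reading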
Outline: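 Jurkat cells (5000/well) in complete medium were treated with compounds for 16 hr at 37 °C, then Caspase-Glo 3/7 luminescence was read after 20 min at room temperature. Data normalized to DMSO (basal) and 100 uM tamoxifen (100%); AC50 from Hill fit.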

[14] = Cellular Toxicity (caspase-3) HUV-EC-C (AID 656)
Outline: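 HUV-EC-C endothelial cells, 1000/well, were pre-incubated 5 hr at 37°C, then exposed to compounds for 16 hr at 37°C. Caspase-Glo 3/7 luminescence was read after 20 min at room temperature. AC50 came from Hill fits, normalized to DMSO and 100 uM tamoxifen.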

[15] = Cellular Toxicity (caspase-3) SHSY5Y (AID 657)
Outline: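 SH-SY5Y human neuroblastoma cells (1500/well) were treated with compounds for 16 h at 37 °C, then Caspase-Glo 3/7 luminescence was read after 1 h at room temperature. Data normalized to DMSO and 10 uM staurosporine; AC50 from Hill fits.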

[16] = Cellular Toxicity (caspase-3) BJ (AID 658);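 note: 0% = DMSO basal and 100% = 10 µM staurosporine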
Outline: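 Luminescent aminoluciferin-substrate cleavage reports caspase 3/7 activity in normal human BJ fibroblasts after 16 hr compound exposure at 37 °C. Normalized to DMSO (basal) and 10 uM staurosporine (100%); AC50 from Hill fit of concentration-response.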

[17] = Cellular Toxicity (caspase-3) MRC-5 (AID 659);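 note: 0% = DMSO basal and 100% = 10 µM staurosporine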
Outline: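 Luminescence from caspase-cleaved aminoluciferin substrate (Caspase-Glo 3/7, 1 hr RT) reports caspase 3/7 activity in MRC-5 lung fibroblasts after 16 hr compound exposure. Normalized to DMSO basal and 10 uM staurosporine as 100%; AC50 from Hill fits.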

[18] = Cellular Toxicity (caspase-3) Mesangial (AID 660);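 note: cells exposed to compound for 16 h before the caspase read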
Outline: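 Human renal glomerular mesangial cells, 1000/well, 5 h at 37 C before 16 h compound treatment. Caspase-Glo 3/7 luminescence after 20 min; normalized to DMSO and 100 uM tamoxifen, AC50 from Hill fit.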

[19] = Cellular Toxicity (caspase-3) SK-N-SH (AID 661);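 note: 0% = DMSO basal and 100% = 10 µM staurosporine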
Outline: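 Human SK-N-SH neuroblastoma cells, 1500/well, were exposed to compounds for 16 hours at 37 °C. Caspase-Glo 3/7 luminescence was normalized to DMSO (basal) and 10 uM staurosporine (100%), and AC50 came from a Hill fit.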

[20] = Cellular Toxicity (caspase-3) Hek293 (AID 664);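 note: cells exposed to compound for 16 h at 37 °C before readout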
Outline: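 HEK293 cells in complete medium treated 16 h at 37 °C, then Caspase-Glo 3/7 luminescence read after 20 min at room temperature. Normalized to DMSO and 100 uM tamoxifen; AC50 from Hill fit of concentration-response.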

[21] = Cellular Toxicity (caspase-3) N2a (AID 665);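 note: compound exposure lasted 16 h at 37 °C before readout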
Outline: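 Mouse N2a neuroblastoma cells, 1500 per well, treated 16 h at 37 °C in complete medium; caspase-3/7 activity by Caspase-Glo luminescence after 1 h. Normalized to DMSO and 10 uM staurosporine; AC50 from Hill fits.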

[22] = Cellular Toxicity (caspase-3) NIH 3T3 (AID 666);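 note: caspase signal read after 16 h compound exposure; 0% = DMSO basal and 100% = 100 µM tamoxifen stimulation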
Outline: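 Mouse NIH 3T3 fibroblasts (1000/well) treated 16 h at 37 C; caspase-3/7 activity measured by Caspase-Glo 3/7 luminescence after 20 min. Normalized to DMSO and 100 uM tamoxifen; AC50 from Hill fits.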

[23] = Cellular Toxicity (caspase-3) Renal Proximal Tubule (AID 667);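 note: cells exposed to compound for 16 hours at 37 °C before detection; 0% = DMSO basal and 100% = 10 µM staurosporine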
Outline: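 Primary rat proximal tubule cells, 1000/well, 5 h plating at 37 °C, then compound 16 h at 37 °C. Caspase-Glo 3/7 reagent, 1 h RT, luminescence. Normalized to DMSO (basal) and 10 uM staurosporine (100%); Hill-fit AC50.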

[24] = Cell Viability - LYMP2-001 (AID 921);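 note: 0% = DMSO only and full inhibition = tetraoctylammonium bromide control wells; nearly all actives have a fitted effect of over 70% in size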
Outline: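 Human lymphoblastoid cells (Coriell), 2500 per well, were preincubated 5 hr at 37 C, then exposed to compounds in complete medium for 24 hr at 37 C. Cellular ATP was read by CellTiter-Glo luminescence; AC50 from Hill fits of concentration-response data.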

[25] = MultiTox-Fluor Cytotoxicity Assay - LYMP1-001 - Dead Cells (AID 946)
Outline: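 Seed 2500 LYMP1-001 cells/well, incubate 5 hr at 37 C; add compound, 16 hr at 37 C; add MultiTox-Fluor reagent, 60 min RT; read dead-cell fluorescence Ex/Em=485/520. Normalize to DMSO and 15 uM tetraoctylammonium bromide.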

[26] = MultiTox-Fluor Cytotoxicity Assay - LYMP1-001 - Live Cells (AID 947);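 note: 0% = DMSO only and full inhibition = tetraoctylammonium bromide control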
[27] = Cell Viability - LYMP1-002 - Assay at 16 hr (AID 948);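 note: 0% = DMSO alone and full effect = 92 µM tetraoctylammonium bromide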
Outline: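 Human lymphoblastoid cells (LYMP1-002), 2500/well, were preincubated 5 hr at 37 C, then exposed to compounds for 16 hr at 37 C in complete medium. Cellular ATP was read by CellTiter-Glo luminescence after 30 min at room temperature; AC50 from Hill fits.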

[28] = MultiTox-Fluor Cytotoxicity Assay - LYMP1-002 - Live Cells (AID 955); note: % is set by controls: 0 for no effect and ±100 for the full control effect
Outline: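 Human lymphoblastoid LYMP1-002 cells, 2500/well, treated 16 h at 37 C in complete medium. Live-cell protease activity via GF-AFC fluorescence (Ex/Em 405/510) after 60 min reagent incubation; AC50 from Hill fits.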

[29] = MultiTox-Fluor Cytotoxicity Assay - LYMP1-003 - Dead Cells (AID 961); note: nearly all actives have a fitted effect of over 70% in size
Outline: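 LYMP1-003 lymphoblastoid, 2500 cells/well, 5 hr settle then 16 hr cpd at 37 C; MultiTox-Fluor reagent 60 min RT; Ex/Em 485/520 dead-cell signal; norm. DMSO = 0%, 15 uM tetraoctylammonium bromide = 100%; Hill AC50.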

[30] = MultiTox-Fluor Cytotoxicity Assay - LYMP1-003 - Live Cells (AID 962);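 note: 0% = DMSO only and full loss = 92 µM tetraoctylammonium bromide; cytotoxic hits lower the live-cell protease signal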
Outline: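 LYMP1-003 lymphoblastoid cells, 2500/well in complete medium, treated 16 h at 37 C; live-cell protease cleavage of GF-AFC read by fluorescence (Ex/Em 405/510) after 60 min reagent; AC50 from Hill fits of concentration-response.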

[31] = Cell Viability - LYMP1-003 - Assay at 24 hr (AID 963);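 note: plate controls were DMSO only for no effect and tetraoctylammonium bromide positive control for full effect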
Outline: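 Human lymphoblastoid LYMP1-003 cells, 2500/well, treated 24 h at 37 C in complete medium. Viability read as intracellular ATP by CellTiter-Glo luminescence after 30 min at room temperature; AC50 from Hill-equation fits of qHTS concentration-response.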

[32] = Cell Viability - LYMP1-003 - Assay at 40 hr (AID 964); note: % is set by controls: 0 for no effect and ±100 for the full control effect; nearly all actives have a fitted effect of over 60% in size
Outline: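 LYMP1-003 human lymphoblastoid cells, 2500/well, preincubated 5 h at 37 C, then treated with compound for 40 h at 37 C. Intracellular ATP read by CellTiter-Glo luminescence after 30 min at room temperature; AC50 from Hill-equation fits.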

[33] = Cell Viability - LYMP2-003 (AID 965);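 note: cells exposed to compounds for 24 h before reading; 0% = DMSO only and full effect = 92 µM tetraoctylammonium bromide; nearly all actives have a fitted effect of over 50% in size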
Outline: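 Human lymphoblastoid cells (2500/well) were pre-incubated 5 hr at 37 C, then exposed to compounds over a concentration range for 24 hr at 37 C. Intracellular ATP was read by CellTiter-Glo luminescence; AC50 came from Hill-equation fits.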

[34] = Cell Viability - LYMP2-004 (AID 966);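 note: plate controls were DMSO only for no effect and tetraoctylammonium bromide control for full effect; nearly all actives have a fitted effect of over 65% in size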
Outline: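 Lymphoblastoid LYMP2-004 cells, 2500 per well, were preincubated for 5 hr and then treated with compound for 24 h at 37 C in complete medium. Viability was read as cellular ATP by CellTiter-Glo luminescence, and AC50 values were taken from Hill fits to concentration-response data.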

[35] = Cell Viability - LYMP2-005 (AID 967);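 note: plate controls were DMSO only for no effect and 92 µM tetraoctylammonium bromide control for full effect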
Outline: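 CellTiter-Glo luminescence (cellular ATP) read-out; LYMP2-005 lymphoblastoid cells, 2500/well, 5 h pre-incubation, then 24 h compound exposure at 37 C in complete medium. Tetraoctylammonium bromide positive control; AC50 by standard Hill fit.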

[36] = Cell Viability - LYMP2-009 (AID 968);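 note: 0% = DMSO alone and the full-kill end = tetraoctylammonium bromide at 92 µM; nearly all actives have a fitted effect of over 55% in size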
[37] = Cell Viability - LYMP2-011 (AID 969);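 note: 0% = DMSO only and full inhibition = 92 µM tetraoctylammonium bromide; nearly all actives have a fitted effect of over 60% in size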
Outline: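 2500 cells/well in complete medium, compound-treated 24 h at 37 C. Viability read as intracellular ATP by CellTiter-Glo luminescence after 30 min at room temperature. AC50 from Hill fits of qHTS concentration-response data.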

C[C@H](CCC(=O)O)[C@H]1CC[C@H]2[C@@H]3CC[C@@H]4C[C@H](O)CC[C@]4(C)[C@H]3CC[C@]12C
inactive: Potency [1] > 92 µM | Potency [2] > 92 µM | Potency [3] > 92 µM | Potency [4] > 92 µM | Potency [5] | activity change, negative = cytotoxicity [6] 2.31% | outcome [7] | Potency [8] | Potency [9] | activity change, negative = cytotoxicity [10] -4.96% | activity change, negative = cytotoxicity [11] 15.4% | outcome [12] | caspase-3 activation [13] -0.354% | outcome [14] | outcome [15] | outcome [16] | outcome [17] | outcome [18] | outcome [19] | outcome [20] | outcome [21] | outcome [22] | outcome [23] | Potency [24] | Potency [25] | Potency [26] | Potency [27] | Potency [28] | Potency [29] | Potency [30] | Potency [31] | Potency [32] | Potency [33] | Potency [34] | Potency [35] | Potency [36] | Potency [37]
